VHR inh abs = DUSP3 (human) phosphatase inhibition | P51452 | recombinant VHR phosphatase, pNPP absorbance | inhibition, % at 13.3 µM | 290,000 tested, 0.52% active; in the data active = inhibition above about 50%
Target sequence (P51452 whole entry, looked up): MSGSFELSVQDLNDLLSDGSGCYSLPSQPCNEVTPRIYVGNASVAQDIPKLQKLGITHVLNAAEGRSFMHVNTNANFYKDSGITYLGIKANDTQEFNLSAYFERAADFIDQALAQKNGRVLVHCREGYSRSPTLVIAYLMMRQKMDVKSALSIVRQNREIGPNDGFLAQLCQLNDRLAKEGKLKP
3CLpro inhibitor = SARS-CoV 3CLpro protease inhibition. recombinant SARS-CoV 3CLpro, quenched FRET peptide cleavage. P0C6X7. inhibition, % at 6 µM. 290,000 tested, 0.14% active. AID 1706; in the data active = inhibition above about 12%
Anthrax LF inh2 = anthrax lethal factor protease inhibition. P15917. multiplex microsphere protease cleavage assay, LF. inhibition, % at 10 µM. 360,000 tested, 0.12% active; note: plate controls were buffer without enzyme for full effect and enzyme alone for no effect
BoNT-A LC inh2 = BoNT A light chain protease inhibition | multiplex microsphere protease substrate cleavage, flow cytometry | inhibition, % at 10 µM | 360,000 tested, 0.17% active | AID 588499; note: plate controls were buffer without enzyme for full effect and enzyme alone for no effect
BoNT F protease = inhibitors of Botulinum neurotoxin F light chain protease | Multiplex microsphere protease cleavage assay, flow cytometry | inhibition, % at 10 µM | 360,000 tested, 0.22% active; in the data active = inhibition above about 35%, passing the limit was not always enough; inconclusive = no clear call, values can overlap the other calls; note: plate controls were buffer without enzyme for full effect and enzyme alone for no effect
Bead autofluor = flagged as autofluorescent in microsphere protease counterscreen. compound autofluorescence counterscreen, microsphere flow cytometry; stronger effect = higher value. fluorescence intensity (test concentration not listed). 360,000 tested, 3.1% active; in the data active = fluorescence intensity above about 16000; inconclusive = no clear call, values can overlap the other calls
* hit, by the source's call; ? = inconclusive; . = no result shown. Hits are enriched below; roughly 3.9% of the tested compounds scored in any of these assays. Cut-off read from the data, not from the text of the source, unless noted: active = inhibition above about 30%; inconclusive = no clear call, values can overlap the other calls; inactive = below that.

SMILES	VHR inh abs	3CLpro inhibitor	Anthrax LF inh2	BoNT-A LC inh2	BoNT F protease	Bead autofluor
Cc1ccc(C(=O)NN2C(=O)C3C(C2=O)C2C=CC3C23CC3)cc1 (stereo not given)	33	-1	5	-2	2	3392
COc1cccc(C2Nc3ccccc3NC3=C2C(=O)CC(C)(C)C3)c1OC (stereo not given)	16	-2	-8	-4	?	3940
CCOc1cc(C(c2c(C)[nH][nH]c2=O)c2c(C)[nH][nH]c2=O)ccc1OC(=O)c1cccc([N+](=O)[O-])c1	6	3	0	3	-4	19908*
CC1=C(C(=O)N(C)C)CC(CC(=O)NC(c2ccccc2)c2ccccc2)C(=O)N1CCC1=CCCCC1 (stereo not given)	.	.	-6	0	-11	3307
CN(C)C(CNC(=O)c1ccc(Br)cc1)c1ccco1 (stereo not given)	.	1	2	-2	-2	3881
COc1ccc2c(c1)CC(C)C/C2=N\NC(=O)c1ccco1 (stereo not given)	18	1	-5	1	-3	4381
COc1ccc(OC)c(S(=O)(=O)N2c3cc(F)ccc3CCC2C)c1 (stereo not given)	0	-1	-4	-1	-5	7080
Cc1c(C(=O)NCC2COc3ccccc3O2)oc2ccc(S(=O)(=O)N(C)C3CCCCC3)cc12 (stereo not given)	52*	-1	-3	1	-7	10819
N#Cc1c(SCC(N)=O)nsc1SCc1ccc(Cl)cc1	-6	-7	-3	?	-1	22700*
Cc1ccccc1S(=O)(=O)N1C[C@H]2[C@H]3C(=O)N(c4ccccc4)C(=O)[C@H]3CC(=O)[C@H]2[C@@H]1c1ccc(Cl)cc1	.	.	-2	0	-6	5339
O=C(Nc1ccc(Cl)cc1)c1ccc(Br)cc1F	9	4	-4	-1	-3	4960
COc1ccc(C(=O)Nc2ccc(C(=O)O)cc2NC(=O)c2ccc(OC)cc2)cc1	-9	3	-4	2	-6	3334
CC(C)CCN(C(=O)Nc1ccccc1)C(C)c1cccs1 (stereo not given)	-10	3	-3	-1	-5	20892*
Cc1ccc(N2CC(C(=O)NCc3ccc4c(c3)OCO4)CC2=O)cc1C (stereo not given)	-9	-2	-3	?	-2	22630*
CC(C)(C)N(Cc1ccccc1)C(=O)CSc1nnc(CNc2ccc(F)cc2)o1	18	5	-10	10	13	17024*
CC1=NN(c2ccccc2)C(c2ccco2)C1 (stereo not given)	.	.	-4	-1	-9	2925
COc1ccc(NC(=O)c2cc(-c3cccnc3)nc3c(C)c(C)ccc23)c(OC)c1	32	-2	0	9	9	17562*
Cc1ccc(C(=O)O)cc1-c1ccc(/C=C2/NC(=O)N(c3ccccc3)C2=O)o1	-4	4	2	0	0	23411*
Cc1ccc(C)c(NC(=O)C(C)N2C(=O)c3ccccc3C2=O)c1 (stereo not given)	6	-1	-4	1	23	3990
Cc1c(Cl)cccc1NC(=O)CCC(=O)NNC(=O)c1ccco1	0	5	0	-1	-2	16503*
Cc1ccc2[nH]cc(C(=O)CN3CCN(c4ccccn4)CC3)c2c1	23	-2	-1	1	0	3676
Cc1cc(C)n(Cc2ccc(NC(=O)c3nn(C)cc3[N+](=O)[O-])cc2)n1	3	-5	-11	2	1	22583*
CCCCCOC(=O)CCN1C(=O)/C(=C2\SC(=S)N(CCC(=O)OCCCCC)C2=O)SC1=S	10	3	14	40*	21	3092
CC(C)Cc1nc2oc3c(NCCCN4CCOCC4)ncnc3c2c2c1CCC2	25	0	-1	-1	-3	23301*
COc1cccc(Nc2cc(C)nc3ccccc23)c1	-18	-5	1	?	0	20171*
SMILES	VHR inh abs	3CLpro inhibitor	Anthrax LF inh2	BoNT-A LC inh2	BoNT F protease	Bead autofluor
CC(C)OCCCNC(=O)C1CCC(CNS(=O)(=O)c2ccccc2)CC1 (stereo not given)	23	3	-2	-1	-2	11206
CN(/C=C/C(=O)C(F)(F)F)Cc1ccccc1	29	3	-2	-2	-4	24286*
COc1ccc(/C=C2\SC(=S)N(Cc3cccnc3)C2=O)cc1C	-17	-3	20	38*	12	2712
COc1ccc(NC(=O)c2ccc(C(=O)c3cc(OC)ccc3OC)cc2)cc1	18	2	1	6	6	20895*
O=C(CCCc1ccccc1)NCCCN1CCOCC1	36	2	3	2	4	22241*
Cc1ccc(-c2ccc(/C=N/N3C(=O)C4C5C=CC(C6CC56)C4C3=O)o2)c([N+](=O)[O-])c1 (stereo not given)	32	1	2	1	-11	2078
Cc1ccc(-c2nnn(CC(=O)N(Cc3cccs3)C(C(=O)NC3CCCC3)c3ccco3)n2)o1 (stereo not given)	18	-3	-3	-1	1	16932*
OCCCNCc1ccc(N(c2ccccc2)c2ccccc2)cc1	4	-5	-9	0	-21	4032
Cc1ncc(CO)c(/C=N/NC(=O)c2cc3c(s2)CCCC3)c1O	5	1	-4	0	-4	4508
O=C(NC1CCCCC1)C1CCN(C(=O)NCc2ccccc2)CC1	21	-2	-2	1	2	16321*
O=C(O)CNC(=O)c1ccccc1NC(=O)c1ccco1	-4	2	-1	-1	-2	22742*
Cc1cc(Cn2nc(-c3ccccc3)cc2C(=O)NCC2CC2)on1	.	.	-2	-1	-8	3043
COc1ccc(C(=O)N(CC2CCCO2)C(C(=O)NC2CCCC2)c2ccc(Cl)cc2)cc1OC (stereo not given)	-2	1	2	3	7	21196*
CC1CN1c1cc2c(c3c1ccn3C)C1CCC2C1 (stereo not given)	.	.	-11	0	-14	5654
Cc1ccc(CNC(=O)c2ccccc2N)cc1	29	-1	0	1	1	19203*
CN(CCOc1ccc(Cl)cc1)C(=O)c1cccc(S(=O)(=O)N2CCN(c3ccccc3)CC2)c1	.	.	-1	0	-6	4051
COc1ccccc1-c1cc2c(c3c1ccn3C)C1CCC2O1 (stereo not given)	.	.	21	10	10	5495
Cc1ccc(CNC(=O)C(C)OC(=O)c2ccco2)cc1 (stereo not given)	21	0	0	?	4	22466*
CCOc1ccc(NC(=O)CSc2nnc(-c3ccccn3)n2N)cc1	15	-4	-4	1	-1	16005
CC1CCCC(=NNC(=O)C2COc3ccccc3O2)C1 (stereo not given)	.	.	-1	0	4	5260
N#Cc1nc(-c2ccccc2F)oc1NCc1ccccc1	25	1	3	-1	-10	5810
COc1ccccc1NC(=O)CSc1nnc(COc2ccc(Cl)cc2)o1	-15	-5	-1	-1	0	5786
CC1=C(C(=O)N2CCOCC2)CC(CC(=O)NCCc2ccccn2)C(=O)N1Cc1ccccc1 (stereo not given)	.	.	-9	0	2	5914
O=C(Cc1nc2ccccc2[nH]1)c1ccc(Br)cc1	5	-5	-4	1	-10	5239
CCOC(=O)/C(C#N)=C/c1c(N2CCN(CC)CC2)nc2c(C)cccn2c1=O	2	-1	6	0	8	3456
COc1ccccc1Oc1ccnc2cc(Cl)ccc12	58*	-1	3	1	-9	3693
c1ccc(Cc2nnc3sc(-c4cccs4)nn23)cc1	-10	-6	3	1	7	7931
